High-throughput results (PubChem)
This is one part of a sample in which hits are shown more often than they occur.
Cruzain inh noDet: cruzain (T. cruzi) inhibition without detergent; hit rate 2.3% among 200,000; purified cruzain, Z-FR-AMC fluorescence, no detergent; Potency, µM, inactives show max response, negative = inhibition, usual class: inhibitors; P25779; AID 1476;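 also: plate controls were enzyme without inhibitor for no effect and buffer without enzyme for full effect; nearly all actives have a fitted effect of over 40% in size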
Target sequence (P25779 123-467 limits assumed): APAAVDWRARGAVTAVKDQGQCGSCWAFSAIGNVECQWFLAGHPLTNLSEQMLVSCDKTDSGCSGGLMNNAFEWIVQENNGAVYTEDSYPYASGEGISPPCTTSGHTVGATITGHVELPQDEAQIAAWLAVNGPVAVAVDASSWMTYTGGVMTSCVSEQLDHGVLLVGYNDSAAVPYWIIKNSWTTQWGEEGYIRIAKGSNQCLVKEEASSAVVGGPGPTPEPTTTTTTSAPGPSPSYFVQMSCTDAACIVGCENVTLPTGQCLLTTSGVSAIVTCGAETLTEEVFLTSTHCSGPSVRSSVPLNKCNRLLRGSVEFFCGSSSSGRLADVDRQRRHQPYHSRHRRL
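Detergent-free condition (0.00005% Triton X-100) in acetate buffer pH 5.5 with DTT. 1.5 nM enzyme and compound were pre-mixed 15 min, then 2 uM Z-FR-AMC substrate added; reaction progress from fluorescence change between first and third reads (60 s).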
NS1 function inh: inhibitors of influenza NS1 protein function; hit rate 0.4% among 270,000; AID 2326; Potency, µM (series often up to 46.1 µM), without a hit: top-dose activity, positive = more growth; calls by dose curve; also: actives are rising curves; nearly all actives have a fitted effect of over 50% in size
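In this qHTS, NS1 from influenza A is expressed in budding yeast, where it slows growth. Cells are switched from glucose to 2% galactose medium (pH 6.0, -URA), treated with compound, and growth recovery is read at OD600.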
Cruzain Triton: cruzain (T. cruzi) inhibition with detergent | hit rate 0.43% among 200,000 | purified cruzain, Z-FR-AMC fluorescence, 0.01% Triton | AID 1478 | Potency, µM, for inactives: max response, negative = inhibition, hits mostly inhibitors;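 also: plate controls were neutral wells for no effect and buffer without enzyme for full effect; nearly all actives have a fitted effect of over 40% in size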
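Sodium acetate buffer (100 mM, pH 5.5) containing 5 mM DTT and 0.01% Triton X-100 hosted 1.5 nM cruzain and test compound for 15 min at room temperature. Cleavage of 2 uM Z-FR-AMC was then tracked by fluorescence.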
Papain inh: blocks papain protease activity, flagging nonselective cruzain hits | shares compounds with Cruzain Triton | purified papain, Z-FR-AMC fluorescence cleavage | Potency, µM, for inactives: max response, negative = inhibition, actives largely listed as inhibitors | hit rate 41% among 410 | AID 2161;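 also: 0% = no-compound wells and -100% = no-enzyme wells; nearly all actives have a fitted effect of over 35% in size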
An asterisk follows results filed as active; ? = inconclusive; . = no result given. Unless noted, calls follow the shape of the dose curve; as a rule, active = well fitted curve in the direction sought with a large enough effect; inconclusive = small, poorly fitted or top-dose-only effect, or another doubt; inactive = no such curve, though single readings can be large; an effect the other way counts as inactive or inconclusive. Potency is read from the fitted curve at half-maximal effect.

SMILES	Cruzain inh noDet	NS1 function inh	Cruzain Triton	Papain inh
CCOc1ccc2nc(N/C(N)=N/C(=S)Nc3ccc(OC)cc3)nc(C)c2c1	.	2.1%	.	.
COC(=O)c1cccc(C23CC4(C2)[C@H](CN(C)[C@@H]4c2ccccc2)C3c2ccc(Cl)nc2)c1 (stereo partly specified)	-8.5%	.	-1.2%	.
Cc1ccc(C23CC4CC(CC(C(=O)NC(C)C)(C4)C2)C3)cc1	.	-16.9%	.	.
CCNc1nc2nc3ccc(C)cn3c(=O)c2cc1C(=O)NCC1CCCO1 (stereo unspecified)	.	1.9%	.	.
CC(C)(C)C(=O)O/N=C1/C(=O)N(c2ccccc2)c2ccccc21	20µM*	-0.8%	1.58µM*	25.1µM*
Cc1ccc2[nH]c(=O)c(CN(Cc3ccco3)Cc3nnnn3Cc3ccco3)cc2c1	.	.	.	-3.0%
COc1nc(-c2ccccc2Cl)ccc1C#N	-7.3%	-8.0%	-2.7%	.
O=C(N[C@@H](Cc1ccccc1)C(=O)CCl)OCc1ccccc1	0.316µM*	-32.2%	0.159µM*	5.01µM*
COc1cccc2cc(C(=O)NCc3ccccc3Br)c(=O)oc12	.	0.5%	.	.
O=C(O)CN=C1NC2(CCCC2)Cc2ccccc21	1.1%	13.7%	4.6%	.
CSCCC(NC(=O)C12CC3CC(CC(C3)C1)C2)C(=O)OCC(=O)c1ccccc1 (stereo unspecified)	-5.5%	8.6%	0.8%	.
Cc1ccccc1CSc1nnc(NC(=O)C2COc3ccccc3O2)s1 (stereo unspecified)	?	-1.3%	-3.9%	.
Clc1ccc(-c2ccc(CNCC3CCCO3)o2)cc1 (stereo unspecified)	.	-2.7%	.	.
CCOC(=O)C1C(=O)NC(c2ccccc2)=NC1c1ccc(C(C)C)cc1 (stereo unspecified)	-7.2%	4.3%	3.2%	.
CCc1ccc2[nH]c(=O)c(CN(Cc3ccco3)Cc3nnnn3Cc3ccco3)cc2c1	.	.	.	-18.9%
Cc1ccc2cc(CCNC(=O)C(C)C)c(=O)[nH]c2c1C	-3.5%	-40.3%	-0.3%	.
CCOc1ccc(CN2CCN(C(=O)c3ccccc3)CC2)cc1	6.8%	-8.9%	4.9%	.
CC(=O)Nc1ccc(/C=C/C(=O)c2ccc(-n3nncc3-c3ccccc3)cc2)cc1	.	.	.	-6.2%
O=C(C#Cc1ccccc1)Nc1ccccc1F	.	-39.3%	.	.
COc1ccccc1OCCCn1c(CCNC(=O)C2CCCCC2)nc2ccccc21	.	.	.	28.2µM*
CCc1ccc(NC(=O)CC2C(=O)Nc3c2c(=O)n(C)c(=O)n3C)cc1 (stereo unspecified)	7.9%	6.7%	3.3%	.
CC(=O)Nc1cccc(NC(=O)c2ccc([N+](=O)[O-])cc2Cl)c1	4.2%	28.0%	-1.6%	.
C[C@@](N)(C(=O)O)c1ccc(C(=O)O)cc1	-6.4%	.	2.6%	.
C/C(=N\NC(=O)c1ccc2c(c1)OCO2)c1ccc(C(=O)O)s1	.	4.3%	.	.
CCOC(=O)C1CCN(C(=O)Cn2ncc3c4ccccc4n(Cc4ccc(F)cc4)c3c2=O)CC1	?	.	-12.4%	.
SMILES	Cruzain inh noDet	NS1 function inh	Cruzain Triton	Papain inh
O=C(CN1CCN(C(=O)N2CCCCC2)CC1)Nc1ccc(F)cc1	3.9%	-1.3%	-1.6%	.
CCC(C)c1ccccc1OCCn1c(CCNC(=O)C2CCCCC2)nc2ccccc21 (stereo unspecified)	.	.	.	-11.2%
CCOC(=O)C1=C(C)N(C)C(=O)NC1c1ccc(C)s1 (stereo unspecified)	2.1%	10.6%	-2.1%	.
Cc1ccc(C(=O)Nc2ccc(S(=O)(=O)Nc3cnc4ccccc4n3)cc2)cc1	.	3.1%	.	.
Cc1ccccc1OCCCn1c(CCNC(=O)C2CCCCC2)nc2ccccc21	2.7%	.	3.16µM*	-18.8%
Cc1ccc(NC(=O)C(C)OC(=O)c2ccc(NS(=O)(=O)c3ccc(F)c(F)c3)cc2)cc1 (stereo unspecified)	-23.1%	3.9%	-9.5%	.
Cc1ccccc1C(=O)O/N=C1\CCS(=O)(=O)c2sccc21	-2.9%	5.8%	-3.2%	.
COc1ccc(CCC(=O)N2CCc3c([nH]c4ccccc34)C2c2ccc(F)cc2)cc1 (stereo unspecified)	?	.	-0.3%	.
COc1ccc(S(=O)(=O)N(C)c2ccc(OCC(=O)Nc3cc(C)on3)cc2)cc1	-7.0%	-29.4%	-1.2%	.
O=C(NCCc1nc2ccccc2n1CCCOc1ccc2ccccc2c1)C1CCCCC1	.	.	.	10µM*
N#Cc1c(NC(=O)CSc2ncnc3c2cnn3-c2ccccc2Cl)sc2c1CCCC2	3.16µM*	7.2%	3.3%	9.9%
Cc1ccc(CN(Cc2cc3cc4c(cc3[nH]c2=O)OCCO4)Cc2nnnn2Cc2ccco2)cc1	11.5%	17.5%	20µM*	-26.3%
O=C(Nc1ccccc1)C1CCCCC1	6.9%	1.9%	2.3%	.
COc1cc(-c2nnc(-c3cccs3)o2)cc(OC)c1OC	-0.5%	-6.1%	-1.0%	.
CC1CC(C)CN(C(=S)NC2CCCCC2)C1 (stereo unspecified)	-14.8%	-17.4%	-3.2%	.
